The list is not random: actives were taken first. Their share in the collection is about 4.1%.
ssDAF12 agonist: S. stercoralis DAF-12 activation, primary screen. activation, % at 6.8 µM. 1% of 370,000 active. AID 652126. HEK293 ssDAF-12/GRIP1 lit1-tk-luc reporter, luminescence; % of 3 µM dafachronic acid response;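 active = activation above the mean over all tested compounds plus 3 SD, cut at about 0.9% in these data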
DAX1 inh-1: inhibits human nuclear receptor DAX1 | HEK293 Gal4-DAX1 luciferase reporter, luminescence | inhibition, % at 6.75 µM | 0.99% of 340,000 active | AID 504766;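 active = inhibition above the mean over all tested compounds plus 3 SD, cut at about 4.2% in these data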;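 note: inhibition shows as a rise in luminescence from relieved DAX1 repression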
DAX1 inh-2: blocks DAX1 repression of SF-1 activated StAR promoter | HEK293T StAR-luciferase reporter, SF-1/DAX-1 repression relief | inhibition, % at 6.8 µM | 1.1% of 370,000 active | AID 652010;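 active = inhibition above the mean over all tested compounds plus 3 SD, cut at about 3.6% in these data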;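 note: higher inhibition means more luminescence from relief of DAX-1 repression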
hgDAF12 agonist: agonists of H. glycines DAF-12 nuclear receptor; activation, % at 6.8 µM; 1.8% of 370,000 active; HEK293 GAL4-hgDAF12 UAS-luciferase reporter, agonist luminescence; normalized to butyrate control;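 active = activation above a cutoff set at the mean of all screened compounds plus 3 SD, cut at about 10% in these data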
hcDAF12 agonist: activators of H. contortus DAF-12 nuclear receptor | activation, % at 6.8 µM | 1.4% of 370,000 active | AID 652067 | HEK293 hcDAF-12 lit1-tk-luc reporter, luminescence; 0% DMSO, 100% Δ7-dafachronic acid;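 active = activation above the mean of all tested compounds plus 3 SD, cut at about 5.5% in these data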
hgDAF12 ag: confirmation of H. glycines DAF-12 agonists; shares compounds with hgDAF12 agonist; HEK293 GAL4-hgDAF12 luciferase reporter, agonist mode; percent of butyrate response; activation, % at 6.8 µM; 80% of 3,300 active;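 active = mean activation over triplicate wells above the hit cutoff derived from the earlier primary screen, cut at about 11% in these data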
LXR ag 2: activates human LXR-beta, counter-screen for DAF-12 agonists. shares compounds with hgDAF12 agonist. HEK293 Gal4-LXR luciferase reporter, 24 h. activation, % at 6.8 µM. 3,300 tested, under 10 active;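 active = mean activation of the triplicate above a set limit carried over from the primary screen, none filed active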
Target sequence (P55055 whole entry, looked up, the tested form may be a part): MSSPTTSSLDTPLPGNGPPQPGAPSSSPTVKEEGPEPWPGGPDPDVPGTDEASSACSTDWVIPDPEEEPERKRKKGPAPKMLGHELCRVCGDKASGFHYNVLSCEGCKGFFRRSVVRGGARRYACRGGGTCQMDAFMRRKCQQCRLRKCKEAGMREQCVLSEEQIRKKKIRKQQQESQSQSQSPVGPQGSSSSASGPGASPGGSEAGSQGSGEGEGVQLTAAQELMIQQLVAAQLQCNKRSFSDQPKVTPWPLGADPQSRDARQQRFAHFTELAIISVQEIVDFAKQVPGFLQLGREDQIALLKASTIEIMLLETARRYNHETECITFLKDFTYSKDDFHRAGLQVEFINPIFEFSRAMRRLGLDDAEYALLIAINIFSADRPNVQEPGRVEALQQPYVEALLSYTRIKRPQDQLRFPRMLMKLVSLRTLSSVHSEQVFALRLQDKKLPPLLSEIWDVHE
Hits are given with their value; - = inactive; . = not tested or not shown.

SMILES	ssDAF12 agonist	DAX1 inh-1	DAX1 inh-2	hgDAF12 agonist	hcDAF12 agonist	hgDAF12 ag	LXR ag 2
Cc1ccc(N/C=C2\CCCCC2=O)nc1	-	-	-	-	-	.	.
O=C(NC1CCCCCC1)c1ccc(CS(=O)(=O)Cc2ccccc2F)o1	-	-	-	-	-	.	.
Cc1ccn(-c2ccc(NC(=O)c3cccs3)cc2)n1	-	-	-	17.4	-	17.2	-
COC(=O)c1sc(NC(=S)NC(=O)c2cccc(C)c2)nc1C	-	-	-	-	-	.	.
CC(Oc1ccccc1)C(=O)N1CCCc2ccccc21 (stereo not given)	-	-	-	-	-	.	.
CCOC(=O)Cc1csc(NC(=O)c2ccco2)n1	-	-	-	13	-	-	-
COc1cccc(C2NC(=O)NC(C)=C2C(=O)OCC2CCCCC2)c1 (stereo not given)	-	-	-	-	-	.	.
O=C(COc1ccccc1)NCC(=O)NC1=NCCS1	-	-	-	-	-	.	.
CN1CCN(c2ccc(NC(=O)c3cccs3)cc2)CC1	-	5.7	4.3	15.0	-	12.2	-
c1ccc(-n2cnc3cc(NCc4ccco4)ccc32)cc1	-	-	4.5	17	-	-	-
Cc1ccc(CNC(=O)[C@@H](Cc2ccccc2)NC(=O)[C@H]2O[C@@H](n3ccc(N)nc3=O)[C@H](O)[C@@H]2O)o1	-	.	-	-	-	.	.
Cn1c2ccccc2c2cc([N+](=O)[O-])ccc21	-	-	-	-	-	.	.
Cc1cc(C(=O)NC2CCCCC2)c(C)n1-c1ccc(F)cc1	-	-	-	13.9	5.8	12.2	-
Cc1ccc(C(=O)Nc2nc(C)c(C(=O)Nc3ccc4c(c3)CCC4)s2)cc1	1.3	-	-	17	-	17	-
CN(C)c1cccc(C(=O)NNC(=O)CN2C(=O)C3CC=CCC3C2=O)c1 (stereo not given)	-	5.7	-	14	-	-	-
Brc1ccc2[nH]c3c(c2c1)CCC3	-	-	-	-	-	.	.
COc1ccc(-c2cc(=O)c3cc(C)ccc3[nH]2)cc1	-	-	-	16	5.7	16	-
O=C(Nc1ccc2c(c1)CCC2)c1cnccn1	-	-	4.4	17	-	15	-
Clc1ccc(CN2CCN(c3ncc(Cc4ccccc4)cn3)CC2)c(Cl)c1	-	.	-	-	-	.	.
CC(C)(C)c1ccc(NC(=O)c2ccsc2)cc1	1.0	.	-	17	6.5	16	-
C/C(=N/NC(=O)c1ccco1)c1ccc(NC(=O)c2ccc(F)cc2)cc1	-	-	-	13.3	-	-	-
CCOC(=O)c1[nH]c2ccc(Br)cc2c1NC(=O)CCN1CCC(C)CC1	-	-	-	-	-	.	.
O=C(CCc1ccccc1)Nc1ccc(F)cc1F	-	-	-	-	-	.	.
CSc1ncnc2c1ncn2CCCN1CCN(Cc2c(C)cc(C)cc2C)CC1	-	-	-	-	-	.	.
Cc1nn2c(-c3ccccc3)nnc2c2ccccc12	-	-	-	-	-	.	.
SMILES	ssDAF12 agonist	DAX1 inh-1	DAX1 inh-2	hgDAF12 agonist	hcDAF12 agonist	hgDAF12 ag	LXR ag 2
CC(C)CNS(=O)(=O)/C=C/c1ccccc1CCNC(=O)OC(C)(C)C	-	.	-	-	-	.	.
Cc1ccc(O)c(-c2cc(-c3cccc(Br)c3)n[nH]2)c1	-	-	-	-	-	.	.
O=C(Cc1ccccc1F)Nc1ccc(SC(F)F)cc1	-	-	-	16.6	-	13.9	-
Clc1cccc(Cl)c1/C=N\Nc1nccs1	-	-	-	-	-	.	.
CC(=NNC(N)=S)c1ccc2cc3c(cc2c1)OCO3	-	-	-	25	-	13	-
CC(=O)c1cc(-c2ccc3nonc3c2)c(=O)n2c1CCC2	-	.	-	-	-	.	.
CCCc1ccc(Oc2cc(Cl)nc(N)n2)cc1	-	-	-	-	-	.	.
O=C(Nc1ccccc1)Nc1ccccc1Br	-	-	4.1	19	-	-	-
COC(=O)[C@]12C[C@H](CC(=O)NCC34CC5CC(CC(C5)C3)C4)C(=O)N(CCC3=CCCCC3)C1=C[C@H](COCc1ccccc1)O[C@@H]2C	-	.	-	-	-	.	.
COC(=O)c1sccc1-c1ccc(C(=O)Nc2ccccc2)o1	-	-	-	13	-	13	-
c1ccc2oc(-c3ccc4nc[nH]c4c3)nc2c1	-	-	3.8	19	-	18	-
CCOC(=O)[C@@]12CCC3=C1N(CCC3)C(=O)[C@H](CC(=O)NCCCOC)C2	-	.	-	-	-	.	.
Cc1cccc(NC(=S)NNC(=O)c2sccc2C)c1	-	-	-	13.2	-	-	-
O=C(NCCN1C(=O)C2C3C=CC(C3)C2C1=O)Nc1ccc(Br)cc1 (stereo not given)	-	-	-	13	-	11	-
CN(CCc1ccccn1)C(=O)Cn1nc(-c2ccccc2)ccc1=O	-	.	-	-	-	.	.
Cc1ccc(NC(=O)CSc2nnc(C)c(=O)n2N)cc1Cl	-	-	-	-	-	.	.
O=C(NC1CCCC1)c1ccc2nc[nH]c2c1	-	-	-	-	-	.	.
CCOC(=O)c1[nH]c2ccc(OC)cc2c1NS(=O)(=O)c1ccc(OC)cc1OC	-	-	-	-	-	.	.
CN1CCCC(OC(=O)c2ccc(Cl)cc2)C1 (stereo not given)	-	-	-	-	-	.	.
COCC1CCN(Cc2nc(-c3cccs3)no2)C1 (stereo not given)	-	.	-	22	-	-	-
O=C(N/N=C/c1cccc(O)c1)c1ccccc1O	-	-	-	15.6	-	-	-
Oc1ccccc1/C=N/n1c2ccccc2c2ccccc21	-	-	-	-	-	.	.
COc1ccc(-c2noc(-c3ccc4c(c3)OCO4)n2)cc1	-	-	-	-	-	.	.
O=C(NC1=NCCS1)c1ccc(Br)s1	-	-	3.8	14	6.0	13	-
CCCCc1cc(=O)oc2cc(C)cc(OCC(=O)Nc3ccccn3)c12	-	-	-	15.2	-	-	-
CC(=O)NC1CCCCN(Cc2cccc(F)c2)C1=O (stereo not given)	-	.	-	-	-	.	.
O=C(NN=Cc1ccccc1Cl)C(=O)Nc1cccc(C(F)(F)F)c1	-	.	-	-	-	.	.
O=C(NCCc1ccccc1)c1ccccc1C(=O)NCCc1ccccc1	-	.	-	-	-	.	.
CCC(C)NC(=O)CNc1nnnn1-c1ccccc1 (stereo not given)	-	.	-	-	-	.	.

High-throughput results deposited in PubChem by The Scripps Research Institute Molecular Screening Center.
